The record followed here is PubChem BioAssay (NCATS).

SMILES strings stand for the structures. “And” between values parts separate entries of the source, which are not always exact repeats. Equal entries are not always repeated. Results filed as inconclusive are left out. Unmarked numbers belong to inactive results. The source made the active and inactive calls. The call rests on the fitted dose curve; in most records, active means well fitted curve in the direction sought with a large enough effect; inconclusive means small, poorly fitted or top-dose-only effect, or another doubt; inactive means no such curve, though single readings can be large or run the other way.
On the % scale 0 is the no-effect control and ±100 the full control effect; potency means the concentration at half of the fitted maximal effect.

The experiment is described as follows: qHTS Assay for Identifying Gametocytocidal Compounds (AID 743244).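 On max response: actives lower the fluorescent signal which means gametocytes are killed.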 To be noted: P. falciparum 3D7 stage III-V gametocytes, alamarBlue, 72 h; max response: active compounds read low. In short, it runs like this:
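Late gametocytes (III–V), P. falciparum 3D7; 72 h drug, then 24 h alamarBlue; resazurin reduction read by fluorescence.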
For orientation: In qHTS, concentration-response curves come from the screen itself.
In the case of `CCCCCN(CCCCC)C(=O)C(CCC(=O)O)NC(=O)c1ccc(Cl)c(Cl)c1` (stereo not drawn), the max response was 10.8% and 16.9%.

As for `CN(C)CC[C@@H](c1ccc(Br)cc1)c1ccccn1`, the max response is -2.43% and 14.2%.

On to `CCN(Cc1ccncc1)C(=O)C(CO)c1ccccc1` (stereo not drawn), for which the max response is 10.4% and 27%.

On to `CN1CCN(CC(=O)N2c3ccccc3C(=O)Nc3cccnc32)CC1`, for which the max response is 0.314% and 3.31%.

Regarding `CCCN(CCC)CCc1cccc2c1CC(=O)N2`, the max response was 3.57% and 20.6%.

Regarding `CCN1CCC[C@H]1CNC(=O)c1c(O)c(Cl)cc(Cl)c1OC`, the max response is 5.28% and 32.3%.

Regarding `CC(N=C(NC#N)Nc1ccncc1)C(C)(C)C` (stereo not drawn), the max response was 14.1% and -10.9%.

On to `COCCc1ccc(OCC(O)CNC(C)C)cc1` (stereo not drawn), for which the max response was -3.26% and -1.45% and -10.9%.

Turning to `CN(C)C(=O)Oc1cccc([N+](C)(C)C)c1`, the max response is 5.44% and 20.8%.

`CC(=O)Oc1cc(C(C)C)c(OCCN(C)C)cc1C`: the max response was 14.5% and 12.4%.

Take `Cc1ccc(Cl)c(Nc2ccccc2C(=O)O)c1Cl`: the max response is -8.31% and 12.8%.

On to `COc1cc(C(=O)OCCCN2CCCN(CCCOC(=O)c3cc(OC)c(OC)c(OC)c3)CC2)cc(OC)c1OC`, for which the max response is -8.17% and 18.7%.

For the compound `NC/C=C/C(=O)O`, the max response was 18.4% and 29.6%.

As to `NS(=O)(=O)c1cc2c(cc1Cl)NC(C1CC3C=CC1C3)NS2(=O)=O` (stereo not drawn), the max response is -0.791% and -20.2%.

With `CC(C)NNC(=O)c1ccncc1`, the max response was -4.04% and 10%.

As to `CCCC(C(=O)OCCN(CC)CC)(c1ccccc1)c1ccccc1`, the max response was -0.916%.

On to `NC(=O)c1cn(Cc2c(F)cccc2F)nn1`, for which the max response was 3.65% and -7.75%.

In the case of `Cc1nc2ccccn2c(=O)c1CCN1CCC(C(=O)c2ccc(F)cc2)CC1`, the max response is 14.2%.

For the compound `C[C@H](CS)C(=O)N1CCC[C@H]1C(=O)O`, the max response was -9.05% and 12%.

As to `O=C(CCCN1CCC(O)(c2cccc(C(F)(F)F)c2)CC1)c1ccc(F)cc1`, the max response is 20%.

`CCCCNc1ccc(C(=O)OCCN(C)C)cc1`: the max response is -1.47% and 12.4%.

`Cc1nnc(SCC2=C(C(=O)O)N3C(=O)[C@@H](NC(=O)Cn4cnnn4)[C@H]3SC2)s1`: the max response was 5.06% and 32.1%.

For the compound `CCOC(=O)C1=C(C)NC(C)=C(C(=O)OC)C1c1cccc(Cl)c1Cl` (stereo not drawn), the max response was 21.2% and 4.35%.

Regarding `CCN(CC)CC(=O)Nc1c(C)cccc1C`, the max response was 0.639% and 6.44%.

`CN(C(=O)CCCOc1ccc2[nH]c(=O)ccc2c1)C1CCCCC1`: the max response was -2.24% and 11%.

For `CCN(CC)CCNC(=O)c1cc(S(C)(=O)=O)ccc1OC`, the max response is -4.07%.

For `COc1cc2c(cc1OC)-c1cc(=Nc3c(C)cc(C)cc3C)n(C)c(=O)n1CC2`, the max response is 25.2%.

Consider `CC(C(=O)O)c1ccc(CC2CCCC2=O)cc1` (stereo not drawn), for which the max response was -0.912% and 17.1%.

Turning to `CN(C)[C@@H]1C(=O)C(C(N)=O)=C(O)[C@@]2(O)C(=O)C3=C(O)c4c(O)ccc(Cl)c4[C@@H](O)[C@H]3C[C@@H]12`, the max response was -7.62% and 22.4%.

Consider `C=CCc1ccccc1OCC(O)CNC(C)C` (stereo not drawn), for which the max response was 17.2%.

In the case of `CCCNC(C)C(=O)Nc1ccccc1C` (stereo not drawn), the max response is 7.26% and 27.6%.

Regarding `Cc1ccc(/C(=C\CN2CCCC2)c2ccccn2)cc1`, the max response was 24.5% and 21.6%.

For the compound `CC(=O)[C@]1(O)Cc2c(O)c3c(c(O)c2[C@@H](O[C@H]2C[C@H](N)[C@H](O)[C@H](C)O2)C1)C(=O)c1ccccc1C3=O`, the Potency was 6.31 µM (active) and 1.12 µM (active).
